Results taken from PubChem BioAssay (Tox21).
A number with no mark means an inactive call. Where a call stands in place of a potency, no number is given. The source made the active and inactive calls. Calls follow the shape of the full dose curve.

Biological target: Gonadotropin-releasing hormone receptor (Homo sapiens) (UniProt P30968)
Test: Human gonadotropin-releasing hormone receptor (GnRHR) small molecule agonists, calcium flux assay in GnRHR-HEK293 cells (AID 1920063); also: nearly all actives have a fitted effect of over 35% in size
Conditions: calcium flux fluorescence, agonist mode; series mostly up to 57.6 µM
Source text: National Center for Advancing Translational Sciences [NCATS]
Division of Preclinical Innovation [DPI]
U.S. Environmental Protection Agency [EPA]
National Institutes of Environmental Health Sciences [NIEHS]
National Toxicology Program [NTP]
U.S. Food and Drug Administration [FDA]
Gonadotropin-releasing hormone receptor (GnRHR) is a G-protein-coupled receptor (GPCR) and acts (through phospholipase C) to increase intracellular inositol trisphosphate and then release intracellular calcium stores. Cell-based GnRHR-Hek293 calcium influx assay is using HEK293 cells that have been genetically engineered to express the human GnRHR, which activity can be measured by calcium signaling. A compound/drug can activate (agonist) GnRHR that can be monitored by levels of intracellular calcium.
GnRHR-HEK293 cells developed by Codex Corp contain human GnRHR reporter gene, which was stably integrated into HEK 293 cells. The compound activation can be detected by fluorescence intensity via calcium flux assay. This cell line has been used to screen the Tox21 10K compound library to identify GnRHR agonists.
GnRHR-Hek293 cells were dispensed at 1500cells/4uL/well in 1536-well black wall/clear bottom plates using a multidrop dispenser. After the assay plates were incubated at a 37 C/5% CO2 incubator for 18 hours, 4 uL of Calcium Dye Solution was added to each well. The plates were incubated at 37 C for 1 hour. For agonist mode, 23 nL of compounds dissolved in DMSO, positive controls or DMSO only was transferred to the assay plate by a pin tool station. The fluorescence intensity in the plates was measured using FDSS 7000EX kinetic plate reader with a filter set of Ex/Em=480/540 for 3 min at 1 sec intervals. Each test compound was measured at 15 concentrations and in triplicates.
Potency is read from the fitted curve at half-maximal effect.

Gonadotropin-releasing hormone receptor (Homo sapiens), sequence (P30968 whole entry, looked up): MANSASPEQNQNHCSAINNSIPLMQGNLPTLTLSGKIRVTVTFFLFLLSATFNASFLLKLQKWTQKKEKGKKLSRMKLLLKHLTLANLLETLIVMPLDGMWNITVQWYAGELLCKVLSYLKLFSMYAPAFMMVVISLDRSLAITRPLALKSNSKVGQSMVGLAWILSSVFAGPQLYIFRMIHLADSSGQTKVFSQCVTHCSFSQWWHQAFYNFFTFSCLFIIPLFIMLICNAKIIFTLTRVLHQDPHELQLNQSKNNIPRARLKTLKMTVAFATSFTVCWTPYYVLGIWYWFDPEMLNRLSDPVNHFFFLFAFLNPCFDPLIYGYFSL

| Compound | Potency | activity change |
| --- | --- | --- |
| CC(C)CC(C)(C)C | inactive | – |
| O=C1CCCCCCCCCCCCCCO1 | inactive | – |
| Nc1nc(N)c2nc(CNc3ccc(C(=O)N[C@@H](CCC(=O)O)C(=O)O)cc3)cnc2n1 | inactive | – |
| O=C1c2ccccc2C(=O)c2c(O)c(O)cc(O)c21 | inactive | – |
| CN(C)CCN(C)CCO | inactive | – |
| COc1cc([C@@H]2c3cc4c(cc3[C@@H](O[C@@H]3O[C@@H]5CO[C@@H](C)O[C@H]5[C@H](O)[C@H]3O)[C@H]3COC(=O)[C@H]23)OCO4)cc(OC)c1O | inactive | – |
| c1ccc(-c2ccccc2-c2ccccc2)cc1 | inactive | – |
| OCCOc1cccc(OCCO)c1 | inactive | – |
| O=C1c2ccccc2C(=O)c2c1ccc(O)c2O | inactive | – |
| O=[N+]([O-])c1cccc(S(=O)(=O)O)c1 | inactive | – |
| COc1ccc(C(=O)/C(Br)=C\C(=O)O)cc1 | inactive | – |
| CN(C)CCCN1c2ccccc2Sc2ccc(C(F)(F)F)cc21 | inactive | – |
| CCC(C)N (stereo not given) | inactive | – |
| Cc1c(C(=O)O)c(O)cc2c1C(=O)c1c(O)c([C@@H]3O[C@H](CO)[C@@H](O)[C@H](O)[C@H]3O)c(O)c(O)c1C2=O | inactive | – |
| CNC(=S)NC | inactive | – |
| C[C@]12CC[C@H]3C(=CCc4cc(O)ccc43)[C@@H]1CCC2=O | inactive | – |
| OCCN(CCO)c1nc(N2CCCCC2)c2nc(N(CCO)CCO)nc(N3CCCCC3)c2n1 | 15.1 µM (active) | – |
| O[C@@H](c1cc(C(F)(F)F)nc2c(C(F)(F)F)cccc12)[C@H]1CCCCN1 | 16.9 µM (active) | – |
| CC/C=C\C/C=C\C/C=C\CCCCCCCC(=O)OC | inactive | – |
| CC(=O)c1ccc2c(c1)N(CCCN(C)C)c1ccccc1S2 | inactive | – |

| Compound | Potency | activity change |
| --- | --- | --- |
| C=CC(=O)OCCn1c(=O)n(CCOC(=O)C=C)c(=O)n(CCOC(=O)C=C)c1=O | inactive | – |
| CCC(C)n1ncn(-c2ccc(N3CCN(c4ccc(OC[C@H]5CO[C@](Cn6cncn6)(c6ccc(Cl)cc6Cl)O5)cc4)CC3)cc2)c1=O (stereo not given in full) | inactive | – |
| Fc1ccc(C(c2ccc(F)cc2)N2CCNCC2)cc1 | inactive | – |
| CN(c1nccc(=O)[nH]1)C1CCN(c2nc3ccccc3n2Cc2ccc(F)cc2)CC1 | inactive | – |
| Oc1cc2ccccc2c2ccccc12 | inactive | – |
| Clc1cc(Cl)c2c(c1)N=C1CCCCCN1C2 | inactive | – |
| CN(C)[C@@H]1C(=O)C(C(N)=O)=C(O)[C@@]2(O)C(=O)C3=C(O)c4c(O)cccc4C[C@H]3C[C@@H]12 | inactive | – |
| CC(C)OC(=O)c1cc(C(=O)OC(C)C)cc([N+](=O)[O-])c1 | inactive | – |
| CN(C)C(=O)COC(=O)Cc1ccc(OC(=O)c2ccc(N=C(N)N)cc2)cc1 | inactive | – |
| Clc1ccc2nsnc2c1NC1=NCCN1 | inactive | – |
| CCCCN(CCO)CCCC | inactive | – |
| O=S(=O)(c1ccc(OCc2ccccc2)cc1)c1ccccc1O | inactive | – |
| Cc1cc(C)c(N)cc1C | inactive | – |
| CC(C)(C)C(=O)c1ccccc1 | inactive | – |
| COc1cc2ncnc(Nc3cccc(Cl)c3)c2cc1OC | – | -1.73% [at 11.8 µM, active compounds read high] |
| CN1[C@@H]2CC[C@@H]1CC(OC(=O)C(CO)c1ccccc1)C2 (stereo not given in full) | inactive | – |
| O=C(O)CN1C(=O)c2cccc3cccc(c23)C1=O | inactive | – |
| CCCCNCC | inactive | – |
| O=C(O)COC(=O)Cc1ccccc1Nc1c(Cl)cccc1Cl | inactive | – |
| CCCNCC(O)COc1ccccc1C(=O)CCc1ccccc1 (stereo not given) | inactive | – |
